NALP1 inh – blocks the NALP1 inflammasome reconstituted in yeast; S. cerevisiae NALP1/ASC/caspase-1 growth, X-gal OD620, 72 h; inhibition, % at 10 µM; hit rate 0.61% among 280,000; in the data active means inhibition mostly above about 24%, no sharp cut-off; inactive means mostly below about 32%
pCIP destab – p/CIP protein destabilization | Q05BA5 | F442A p/CIP-EGFP cells, EGFP fluorescence, 16 h | decrease of EGFP signal, % at 10 µM | hit rate 0.01% among 290,000 | AID 1984;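 active means EGFP signal decrease of at least 30% at 10 µM or well 3 SD below plate mean, unless failing retest; inactive means the rest, including hits failing retest or dose response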
HSF1 inhib – HSF1 inhibition. NIH3T3-HGL HSE-luciferase, MG132-induced, luminescence 8 h; hits give low values. activity change, negative = inhibition, % at 7.5 µM (by protocol). hit rate 0.77% among 300,000. AID 2098;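 active means more than half of replicate wells show activity change below -50%, luminescence cut by over half; inconclusive means some wells, but at most half, below -50%; inactive means no replicate well below -50%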;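 further: luciferase reports HSF-1 transcriptional activity via heat shock element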
HSP90 inh – blocks HSP90-mediated luciferase refolding in reticulocyte lysate | Rabbit reticulocyte lysate, luciferase refolding luminescence, 3 h | inhibition, % at 5.6 µM | hit rate 0.91% among 290,000;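 active means inhibition above the screen-wide mean plus 3 SD, computed separately per campaign, cut at about 16% in these data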;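 further: inhibitors lower the luminescence because luciferase stays unfolded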
Hsp70 activator – transcriptional activators of Hsp70 | HeLa Hsp70 promoter luciferase reporter, luminescence; scaled: vehicle 0, proteasome-inhibitor control 100% | activation, % at 10 µM | hit rate 0.04% among 200,000;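 active means activation above the mean across all tested compounds plus 3 SD, cutoff set per campaign, cut at about 5.5% in these data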
HSF1 activator – increases HSF-1 driven luciferase reporter signal | NIH3T3-HGL HSF-1 luciferase reporter, MG132, 8 h; 100% = twice DMSO control signal | activation, % at 9 µM | hit rate 1.7% among 300,000;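 active means mean replicate activation of at least 50% with a set share of replicates each reaching 50%; inconclusive means only one of those two conditions met; inactive means mean below 50% and too few replicates reaching it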
Large screens that a line does not name were inactive. This is a sample that favours compounds with a hit; in the whole collection about 3.8% have one here.

N#Cc1ccc(CSc2nc(N)cc(N)n2)cc1	HSF1 activator 74 (no result: Hsp70 activator)
Cc1cc(Br)ccc1NC(=O)CN(C)C(=O)COc1cccc2c1OC(C)(C)C2	none (no result: NALP1 inh, pCIP destab, HSP90 inh, Hsp70 activator)
CCOc1ccccc1OCCCC(=O)N(CC)CC(=O)Nc1c(F)cccc1F	none (no result: NALP1 inh, pCIP destab, HSP90 inh, Hsp70 activator)
Cc1nc(NC(=O)C2CC2)sc1C(=O)Nc1ccccc1	none (no result: Hsp70 activator)
CCN1C(=O)CSc2ccc(C(=O)NCc3ccc(OC)cc3)cc21	HSF1 activator 52.5
CC(C)(C)C(=O)OCc1nc(-c2ccc3c(c2)OCCO3)cs1	HSF1 inhib -52.2 (no result: Hsp70 activator)
CCOC(=O)C1=NN(C(=O)Cc2ccccc2)C(O)(c2ccc(Cl)cc2)C1 (stereo not drawn)	none
CC(CCc1ccccc1)NC(=O)CCC(=O)N1CCC(C(N)=O)CC1 (stereo not drawn)	none (no result: Hsp70 activator)
Clc1ccc(CO/N=C/c2c(-c3ccccc3)nc3n2CCS3)c(Cl)c1	HSF1 activator 73.6
CS/C(Nc1cc(Cl)ccc1Cl)=C(/C#N)C(=O)c1ccco1	HSF1 activator 54 (no result: Hsp70 activator)
COCCCN(CCCN)Cc1ccco1	NALP1 inh 71
CCc1ccc(C2=NN(C(C)=O)C(c3ccco3)C2)cc1 (stereo not drawn)	HSF1 activator 74
OCC1CCCN(C2CCN(Cc3nc(Cc4cccc(C(F)(F)F)c4)no3)CC2)C1 (stereo not drawn)	none
Cc1noc(C)c1CSc1ncnc2sc3c(c12)CCC(C)C3 (stereo not drawn)	none
Cc1cccnc1NC(=O)C1CCN(S(=O)(=O)c2ccc3ccccc3c2)CC1	none (no result: NALP1 inh, pCIP destab, HSP90 inh, Hsp70 activator)
O=C(OCc1cccc(F)c1)c1ccc2c(=O)n3c(nc2c1)CCC3	NALP1 inh 35 (no result: Hsp70 activator)
CN(C)/C=N/c1cnc(C(=O)c2ccc(Cl)cc2)n1C	HSF1 activator 62.2
O=[N+]([O-])c1cnc(Sc2ccncn2)s1	HSF1 inhib -66.8 (no result: Hsp70 activator, HSF1 activator)
CCCn1cc(SCC(=O)NCc2ccco2)c2ccccc21	none (no result: NALP1 inh)
O=C1CSC(c2cn(-c3ccccc3)nc2-c2cc3ccccc3oc2=O)N1Cc1ccccc1 (stereo not drawn)	none
COc1ccc(C2(CNC(=O)c3ccccc3[N+](=O)[O-])CCOCC2)cc1	none
CN1CCN(c2ccc(-c3cccc(NC(=O)COc4ccc(Cl)cc4)c3)nn2)CC1	none (no result: NALP1 inh, pCIP destab, HSP90 inh, Hsp70 activator)
Oc1ccc(Oc2ccc(Oc3ccc(O)cc3)cc2)cc1	NALP1 inh 37.8 (no result: Hsp70 activator)
Cc1cc(-c2nc(-c3ccc(C(C)(C)C)cc3)no2)no1	none (no result: Hsp70 activator)
c1ccc(SCc2cc(-c3ccccc3)no2)cc1	HSF1 activator 67
O=C(c1ccco1)c1coc2c1cc(O)c1ccccc12	HSF1 activator 68
CCc1ccc(-c2nc(CSCC(=O)NC3CC3)c(C)o2)cc1	HSF1 inhib -71.1 (no result: Hsp70 activator)
Cc1cc(C)n(C(N)=NC(=O)c2ccc([N+](=O)[O-])cc2)n1	pCIP destab 42.2 (no result: Hsp70 activator)
CCCCCc1c(C)nc(SCC(=O)O)[nH]c1=O	none
CC[C@@]1(O)C(=O)OCc2c1cc1n(c2=O)Cc2cc3c(N)cccc3nc2-1	HSF1 activator 50 (no result: HSP90 inh, Hsp70 activator)
Cc1nc2c3cc(Cl)ccc3n(CCN3CCCCC3)c2s1	HSF1 activator 59.7
Cc1cc(NC(=O)COc2coc(CN3CCN(c4ccccc4F)CC3)cc2=O)no1	HSF1 inhib -74.6 (no result: NALP1 inh, pCIP destab, HSP90 inh, Hsp70 activator)
CS(=O)(=O)Nc1nc2ccccc2[nH]1	HSF1 inhib -82 (no result: Hsp70 activator)
O=C(COC(=O)c1cncc(Br)c1)NCc1ccc(Cl)cc1	none (no result: Hsp70 activator)
CCCC(c1nnnn1CC(=O)OCC)N(Cc1cc2c(C)cc(C)cc2[nH]c1=O)C1CCCC1 (stereo not drawn)	HSF1 activator 92.3
Cc1ccc(C(=O)C(C(=O)/C=C/c2ccccc2)=C2SCCCS2)cc1	HSF1 activator 135.8
CC1(C)CC(=O)c2ccc(OCc3ccc([N+](=O)[O-])cc3)cc2O1	HSF1 activator 70 (no result: Hsp70 activator)
CCCCNC(=O)Nc1ncn[nH]1	NALP1 inh 39.6 (no result: Hsp70 activator)
O=c1c2cn[nH]c2nc(SCc2c(F)cccc2F)n1-c1ccc(Cl)cc1	none
O=C(c1cccc(Cl)c1)N1CCN(c2ncnc3c2cnn3-c2ccccc2)CC1	NALP1 inh 25
O=C(Nc1ccc2nn(-c3ccccc3)nc2c1)c1ccco1	HSF1 activator 53.7
Brc1ccc(OCCCOc2cccc3cccnc23)cc1	HSF1 activator 56 (no result: Hsp70 activator)
Cc1ccc(SCc2cn3c(C)csc3n2)cc1	HSF1 activator 91
